Bioassay records deposited in PubChem by The Scripps Research Institute Molecular Screening Center.
PLCg1 inh – blocks human PLC-gamma1 enzyme activity; P19174; purified PLC-gamma1, fluorogenic substrate, fluorescence; inhibition, % at 12.2 µM; 0.84% of 370,000 active
PLCb3 inh – PLC-beta3 (human) inhibition, primary screen | inhibition, % at 12.2 µM | 0.18% of 370,000 active | Purified PLC-beta3, fluorogenic substrate, fluorescence | AID 720704 | Q01970; in the data active means inhibition above about 11%;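 further: 0% = median of compound wells on plate and 100% = full blocker control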
DAGLB inh – diacylglycerol lipase beta (human) inhibition | Q8NCG7 | HEK293T DAGLB membrane lysate, EnzChek fluorogenic substrate | inhibition, % at 5.17 µM | 0.059% of 340,000 active | AID 504411; in the data active means inhibition above about 34%;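 further: 0% = enzyme with vehicle and 100% = wells lacking enzyme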
sPLA2-III inh – Inhibits HGIII-sPLA2 liposome hydrolysis, primary screen | Q9NZ20 | QFRET BODIPY PC-A2 liposome hydrolysis, fluorescence | inhibition, % at 12.2 µM | 0.56% of 370,000 active | AID 743126;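 active means inhibition above mean plus 3 SD of compounds lying within the high and low control bounds, cut at about 19% in these data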;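 further: 0% = median of test compound wells and 100% = no enzyme DMSO wells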
PLCg1 ctr – counter-screen for PLC-beta3 inhibitors: inhibitors of human PLC-gamma1; shares compounds with PLCg1 inh; purified PLC-gamma1, fluorogenic substrate, fluorescence; inhibition, % at 12.3 µM; 3.1% of 3,300 active
PLCbeta3 conf – confirmation of human PLC-beta3 inhibitors. 1% of 3,300 active. shares compounds with PLCg1 inh. inhibition, % at 12.3 µM. purified PLC-beta3, fluorogenic substrate fluorescence; in the data active means inhibition above about 11%
* = called active by the depositor; · = no result shown. Most compounds without a hit are left out; they make up all but 1.5% or so of the library. Unless noted, no stated cut-off is given here; in the data, active means inhibition above about 9.5%; inactive means the rest.

SMILES	PLCg1 inh	PLCb3 inh	DAGLB inh	sPLA2-III inh	PLCg1 ctr	PLCbeta3 conf
Cc1cccc(S(=O)(=O)N2CCCc3ccccc32)c1	9.6*	-6	-10	1	-2	4
COc1ccc(C2c3c(-c4ccccc4)n[nH]c3C(=O)N2c2ccc(C(=O)O)cc2)cc1 (stereo not drawn)	11*	6	5	-16	-4	-5
Cc1ccc(/C=C/C(=O)O)cc1S(=O)(=O)NC1CCS(=O)(=O)C1 (stereo not drawn)	11*	8	0	6	0	1
O=C(c1cc(F)cc(F)c1)N1CCCC(c2nc(-c3cccs3)no2)C1 (stereo not drawn)	1	-1	·	4	·	·
CC(C)(C)c1cc(CN2CCC(O)CC2)cc(C(C)(C)C)c1O	11*	2	-2	11	-4	-22
Cc1c(C(=O)N2CCCCC2)nnn1-c1nonc1N	19*	2	0	-2	-7	-3
Cc1ccc(NC(=S)NC(=O)C2CCCCC2)c(Br)c1	16*	15*	-12	19	1	1
Cc1cc(C)cc(OCC(=O)NCC2CCCO2)c1 (stereo not drawn)	-1	-2	-1	7	·	·
COc1cccc(NC(=O)N2CCN(c3nnnn3-c3ccccc3)CC2)c1	10*	5	-1	2	5	0
S=c1[nH]nc(-c2n[nH]c3c2CCC3)n1N=Cc1ccc(OCc2ccccc2)cc1	-1	0	·	9	·	·
Cc1[nH]n(-c2ccccc2)c(=O)c1-c1ccc(Cl)cc1	2	2	2	5	·	·
CCC1CCCCN1C(=O)N[C@@H](CCSC)C(=O)OC (stereo partly drawn)	-1	3	-4	3	·	·
COc1ccccc1NC(=O)Cn1c(=O)n(C)c(=O)c2sc3c(c21)COC(C)(C)C3	13*	2	1	9	-5	1
COc1ccc(CN(C)Cc2ccccc2)c(OC)c1OC	11*	2	-1	-2	-4	-7
Cc1ccc(S(=O)(=O)N2CCN(C(=O)Cn3nc(C)c([N+](=O)[O-])c3C)CC2)c(C)c1	10*	-8	2	-4	0	2
COc1ccc(CNC(N)=O)cc1	-1	3	1	4	·	·
O=C(NCCc1ccccc1)c1c[nH]c2ccccc2c1=O	9	11*	-2	-13	-3	-2
OCCCc1nc2ccccc2n1CCCCOc1ccccc1	11*	-2	-1	-13	-3	-5
CC1=NN(c2ccccc2)C(=O)/C1=C\c1sccc1C	-1	-2	7	-2	·	·
O=C(CNC(=O)c1cccc(F)c1)OCC(=O)N1CCCc2ccccc21	12*	5	1	5	-2	-1
Cc1ccc2c(c1)N(CCCC(=O)NCc1ccc(F)cc1)C(=O)CO2	-2	-2	·	1	·	·
Cc1ccc(NC(=O)CN(C)C(=O)Cc2ccc(Cl)cc2Cl)cc1	11*	0	-6	-13	-10	-6
CC12CCC(C(=O)Nc3ccc(SC(F)F)cc3)(CC1=O)C2(C)C (stereo not drawn)	9.8*	10	-1	-7	-2	1
Cc1cc(C)nc(N/N=C/c2ccccc2Cl)n1	3	1	·	1	·	·
O=C(CCc1ccc(S(=O)(=O)NCCc2ccccc2)cc1)Nc1ccc2c(c1)OCO2	10*	-1	3	-43	-6	-4
SMILES	PLCg1 inh	PLCb3 inh	DAGLB inh	sPLA2-III inh	PLCg1 ctr	PLCbeta3 conf
O=C(NCc1ccco1)C1CCCN(S(=O)(=O)c2ccc([N+](=O)[O-])cc2)C1 (stereo not drawn)	1	2	·	-5	·	·
CCCCn1c(=O)n(CC(=O)Nc2c(CC)cccc2CC)c(=O)c2c1nc(CO)n2CCC	2	4	-4	-1	·	·
CCCCOc1ccc(C(=O)NC2CCCCN(Cc3ccccc3C)C2=O)cc1 (stereo not drawn)	2	1	·	0	·	·
c1nc(NC[C@@H]2CCCO2)c2cc(-c3ccc4c(c3)OCO4)ccc2n1	-113	-169	·	4	·	·
CC12CC3(C)CC(C)(C1)CC(C(N)=O)(C2)C3	11*	13*	-4	5	4	-2
CCCCOCCCNC(=O)C[C@H]1C[C@@]2(C(=O)OC)C(=C[C@H](C(C)(C)C)O[C@@H]2C)N(Cc2cccc3ccccc23)C1=O	1	5	·	-16	·	·
